Screening data deposited in PubChem BioAssay by The Scripps Research Institute Molecular Screening Center.
Only some compounds are listed: those with a hit (about 2.9% of all), similar ones and a draw of the others.
ZTA DNA inh = ZTA (EBV) inhibition in EBNA-1 counter-screen | inhibition, % at 11 µM | ZTA-DNA binding, fluorescence polarization | 0.15% of 320,000 active; in the data active = inhibition above about 33%
PAFAH2 inh = PAFAH2 enzyme inhibitors, primary screen, biochemical, fluorescence polarization, human; recombinant PAFAH2, FP-rhodamine activity probe; inhibition, % at 3.39 µM; 0.99% of 340,000 active;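 active = inhibition above the mean over all tested compounds plus 3 SD, cut at about 30% in these data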;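 also: inhibitors block probe labeling of enzyme so polarization drops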
PAFAH1B2 inh = PAFAH1B2 enzyme inhibitors, primary screen, biochemical, fluorescence polarization, human. Platelet-activating factor acetylhydrolase IB subunit alpha2 (Homo sapiens), P68402. 1.2% of 340,000 active. recombinant PAFAH1B2, FP-rhodamine activity probe. inhibition, % at 3.39 µM;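 active = inhibition above the mean of all tested compounds plus 3 SD, cut at about 24% in these data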
Target sequence (P68402 whole entry, looked up): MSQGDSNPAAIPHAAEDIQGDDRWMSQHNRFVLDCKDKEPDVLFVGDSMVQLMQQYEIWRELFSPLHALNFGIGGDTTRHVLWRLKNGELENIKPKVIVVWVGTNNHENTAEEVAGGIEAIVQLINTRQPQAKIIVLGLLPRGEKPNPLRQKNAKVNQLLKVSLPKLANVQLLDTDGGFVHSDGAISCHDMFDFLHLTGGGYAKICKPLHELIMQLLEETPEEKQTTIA
PAFAH1B3 inh = PAFAH1B3 enzyme inhibitors, primary screen, biochemical, fluorescence polarization, human | Platelet-activating factor acetylhydrolase IB subunit alpha1 (Homo sapiens), Q15102 | recombinant PAFAH1B3, FP-rhodamine probe | inhibition, % at 3.39 µM | 0.28% of 340,000 active;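 active = inhibition above the screen-wide average of all tested compounds plus 3 SD, cut at about 25% in these data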
EBNA-1 inhibitor = EBNA-1 DNA-binding inhibitors, primary screen, biochemical, fluorescence polarization; inhibition, % at 14.8 µM; 0.34% of 300,000 active; AID 1950, 2009; in the data active = inhibition above about 28%
pPAFAH FP inh = pPAFAH enzyme inhibitors, primary screen, biochemical, fluorescence polarization, human. 1.5% of 330,000 active. Platelet-activating factor acetylhydrolase (Homo sapiens), Q13093. inhibition, % at 3.39 µM. recombinant pPAFAH, FP-rhodamine probe fluorescence polarization;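 active = inhibition above the mean inhibition across the screen plus 3 SD, cut at about 25% in these data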;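 also: inhibitors block binding of the rhodamine activity-based probe so polarization drops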
Target sequence (Q13093 whole entry, looked up): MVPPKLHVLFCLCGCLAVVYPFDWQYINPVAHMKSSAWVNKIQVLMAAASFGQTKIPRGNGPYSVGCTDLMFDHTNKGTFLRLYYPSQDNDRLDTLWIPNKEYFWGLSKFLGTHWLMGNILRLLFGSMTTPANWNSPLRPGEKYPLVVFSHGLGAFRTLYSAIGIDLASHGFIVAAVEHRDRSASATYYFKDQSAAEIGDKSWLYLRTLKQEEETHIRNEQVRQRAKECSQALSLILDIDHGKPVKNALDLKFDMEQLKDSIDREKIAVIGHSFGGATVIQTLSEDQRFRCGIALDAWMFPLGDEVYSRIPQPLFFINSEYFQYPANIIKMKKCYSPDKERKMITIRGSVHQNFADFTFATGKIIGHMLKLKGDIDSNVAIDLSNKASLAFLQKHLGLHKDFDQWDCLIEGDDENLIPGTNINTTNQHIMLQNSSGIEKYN
PAFAH2 confirm = PAFAH2 enzyme inhibitors, confirmation, biochemical, fluorescence polarization, human; shares compounds with PAFAH2 inh; recombinant PAFAH2, FP-rhodamine activity probe; inhibition, % at 3.39 µM; 65% of 2,300 active;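 active = mean inhibition over three repeats above a set limit taken from the earlier primary screen, cut at about 30% in these data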;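 also: inhibitor blocks binding of rhodamine activity probe so polarization falls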
Each line names hits and unclear results; the compound was inactive in the other large screens (follow-up assays come after a bar, where shown).

CC(=O)c1ccccc1NC(=O)COC(=O)/C=C/c1ccc(C)o1	PAFAH2 inh 31 | PAFAH2 confirm inactive
Cc1ccnc(N=Cc2nc(-c3ccccc3Br)oc2O)c1	PAFAH2 inh 63.5 | PAFAH2 confirm 60.2
N#Cc1c2ccc(O)cc2n2ccccc12	none
COc1c2c(c(CCC(=O)O)c3c1C=CC(C)(C)O3)OC(C)(C)C=C2	none (no result: ZTA DNA inh, EBNA-1 inhibitor, pPAFAH FP inh)
CN(C)S(=O)(=O)c1cccc(COC(=O)c2ccc3c(c2)OCO3)c1	PAFAH2 inh 31 | PAFAH2 confirm inactive
CC(C)c1cc(=O)n2[nH]c(N)nc2n1	none
CC(=O)NNC(=O)c1csc(-c2csc(C)n2)n1	none
COc1ccc(C(=O)NCC(=O)OCC(=O)N2N=C(c3ccc(Cl)cc3)CC2c2ccco2)cc1OC (centres undefined)	none
NS(=O)(=O)c1ccc(-c2c(-c3ccccc3)sc3ccccc23)cc1	none (no result: EBNA-1 inhibitor)
N#CC(C#N)=C1C=C2C=C(N3CCCCCC3)CCC2CC1 (centres undefined)	none (no result: ZTA DNA inh, EBNA-1 inhibitor, pPAFAH FP inh)
Cc1nc(C)c(C(=O)OCC(=O)NCc2ccccc2Cl)s1	PAFAH2 inh 70 (no result: ZTA DNA inh, EBNA-1 inhibitor) | PAFAH2 confirm 63
O=C(Nc1cccc(Cl)c1)c1cc(N=Nc2ccc([N+](=O)[O-])cc2Cl)ccc1O	PAFAH2 inh 32.7 | PAFAH2 confirm inactive
N/C(=N\OC(=O)c1cccs1)C1(c2ccc(Cl)cc2Cl)CC1	PAFAH2 inh 58 | PAFAH2 confirm 30
O=C(COC(=O)c1ccc(CSc2ccc(Cl)cc2)cc1)Nc1ccccc1	PAFAH2 inh 34, EBNA-1 inhibitor 29 | PAFAH2 confirm inactive
O=C(COC(=O)c1ccc2c(c1)OCCO2)Nc1ccc(F)cc1F	PAFAH2 inh 77.4 (no result: ZTA DNA inh, EBNA-1 inhibitor) | PAFAH2 confirm 62.0
O=C(C1CCCN1S(=O)(=O)c1ccc(Cl)cc1)N1CCN(c2ccccc2)CC1 (centres undefined)	none (no result: ZTA DNA inh, EBNA-1 inhibitor)
Cc1ccc(C(=O)OCC(=O)c2ccc(Br)cc2)cc1S(=O)(=O)N1CCOCC1	PAFAH2 inh 34 (no result: ZTA DNA inh, EBNA-1 inhibitor, pPAFAH FP inh) | PAFAH2 confirm inactive
CC12CCC(=O)C=C1CCC1C2C(O)CC2(C)C1CCC2(O)C(=O)COC(=O)COCC(=O)O (centres undefined)	none (no result: ZTA DNA inh, EBNA-1 inhibitor, pPAFAH FP inh)
CCNC(=O)n1nccc1C(C)Oc1cccc(C(F)(F)F)c1 (centres undefined)	none
Cc1nnc(SCC(=O)Nc2cc(S(=O)(=O)N3CCOCC3)ccc2C)s1	none (no result: ZTA DNA inh, EBNA-1 inhibitor, pPAFAH FP inh)
O=C(Nc1cnc2ccccn2c1=O)c1ccc(Cl)cc1	none
CCOC(=O)CC/C(=N\NC(N)=O)c1ccc(OC)c(Cl)c1	none
CC(C)(C)OC(=O)C[C@H]1C/C=C\C[C@@H](CC(=O)N[C@H](CO)Cc2ccccc2)C(=O)NC[C@H](c2ccccc2)OC1=O	PAFAH2 inh 52 (no result: ZTA DNA inh, EBNA-1 inhibitor) | PAFAH2 confirm inactive
COc1cc([C@@H]2CC=C(C(=O)O)[C@H](c3cccc(Cl)c3)N2S(=O)(=O)c2ccc(C)cc2)cc(OC)c1OC	none
Cc1ccc(CNC(=O)COC(=O)CN2C(=O)C3CC=CCC3C2=O)cc1 (centres undefined)	PAFAH2 inh 37 (no result: ZTA DNA inh, EBNA-1 inhibitor) | PAFAH2 confirm inactive
Cc1ccc(C(=O)O/N=C(\N)Cc2cccs2)cc1[N+](=O)[O-]	PAFAH2 inh 36.3 | PAFAH2 confirm inactive
COc1ccc(Cn2c(/C=C/c3ccccc3)nc3ccccc32)cc1	none
CC1=NOC(=O)/C1=C\c1ccc(-c2ccccc2Br)o1	PAFAH2 inh 43.6 (no result: ZTA DNA inh, EBNA-1 inhibitor, pPAFAH FP inh) | PAFAH2 confirm inactive
CCOC(=O)c1ccc2c(c1)nc(COc1ccc(OC)cc1)n2CC	none
Cc1ccc(S(=O)(=O)N2CCOCC2)cc1NC(=O)COC(=O)C1=COCCO1	none
C=CCSC1=N/C(=C\c2ccc(C(=O)O)cc2)C(=O)S1	none
COc1cc(C(=O)NCC(=O)Nc2c(C)cccc2C)ccc1OCC(=O)N1CCOCC1	none (no result: ZTA DNA inh, EBNA-1 inhibitor)
O=[N+]([O-])c1ccc(CN2CCCCCC2)s1	PAFAH2 inh 32.0 | PAFAH2 confirm inactive
O=c1[nH]c2cc(C(F)(F)F)ccc2n1-c1cc(C(F)(F)F)ccc1O	PAFAH2 inh 49 | PAFAH2 confirm 42
O=C(Nc1cccc(-c2csc(Nc3cccc(C(F)(F)F)c3)n2)c1)c1cc([N+](=O)[O-])cc(C(F)(F)F)c1	PAFAH2 inh 30 | PAFAH2 confirm inactive
O=c1oc2ccccc2c(Nc2ccc3ccccc3c2)c1[N+](=O)[O-]	PAFAH2 inh 34.5 | PAFAH2 confirm inactive
O=C(COC(=O)c1cccc2c1C(=O)c1ccccc1C2=O)NC1CCCCC1	none
O=C(COC(=O)c1ccc2c(c1)OCO2)Nc1ccccc1	PAFAH2 inh 84 | PAFAH2 confirm 81
Cc1ccc(C(=O)c2ccccc2C(=O)OCC(=O)N2CCCC2)cc1	none (no result: ZTA DNA inh, EBNA-1 inhibitor)
O=[N+]([O-])c1ccc(Sc2nccn2Cc2ccccc2)c([N+](=O)[O-])c1	none
CC1CCCC(NC(=O)COC(=O)c2cccs2)C1C (centres undefined)	PAFAH2 inh 81 (no result: EBNA-1 inhibitor) | PAFAH2 confirm 85
COc1ccc2oc(C(=O)OCC(=O)Nc3ccccc3)c(C)c2c1	PAFAH2 inh 61.4 | PAFAH2 confirm 51.9
COC(=O)Cn1cnc2c(Cl)nc(F)nc21	none (no result: ZTA DNA inh, EBNA-1 inhibitor)
CC1CCCC(NC(=O)COC(=O)c2cccnc2Cl)C1C (centres undefined)	PAFAH2 inh 67 (no result: EBNA-1 inhibitor) | PAFAH2 confirm 51
O=C(COC(=O)c1ccccn1)Nc1cccc(Cl)c1	none
Cn1c(SCC(=O)c2ccc(O)c(O)c2)nnc1-c1ccccc1	none (no result: ZTA DNA inh, EBNA-1 inhibitor, pPAFAH FP inh)
Cc1c(Cl)cnc(NC(=O)COC(=O)c2ccc3ncsc3c2)c1Cl	PAFAH2 inh 47 | PAFAH2 confirm 36
Cc1nn(-c2ccccc2)c(C)c1C(=O)OCC(=O)Nc1ccc2c(c1)OCO2	PAFAH2 inh 35 | PAFAH2 confirm 30
CC(C)(C)NCC(O)(c1ccc(Cl)cc1)c1ccc(Cl)cc1	none
Cc1ccc(/C=C/C(=O)OCC(=O)NCc2cccs2)o1	PAFAH2 inh 68.1 (no result: ZTA DNA inh, EBNA-1 inhibitor) | PAFAH2 confirm 53.3
CCCn1nc(C(=O)Oc2ccc3c(C)cc(=O)oc3c2)c2ccccc2c1=O	none
CC(NC(=O)COC(=O)C1CCCCC1)c1ccccc1 (centres undefined)	PAFAH2 inh 36 (no result: ZTA DNA inh, EBNA-1 inhibitor) | PAFAH2 confirm inactive
O=C(COC(=O)/C=C/c1ccc(OC(F)F)cc1)NC1CCCCCCC1	PAFAH2 inh 66 | PAFAH2 confirm 71
O=C(OCC(=O)N1CCc2ccccc21)c1cc(S(=O)(=O)N2CCOCC2)ccc1F	none (no result: ZTA DNA inh, EBNA-1 inhibitor, pPAFAH FP inh)
Cc1ccc(NC(=O)CCNCc2ccco2)cc1S(=O)(=O)N(C)C	none
CC1CCCCC1NC(=O)COC(=O)c1ccc2ncsc2c1 (centres undefined)	PAFAH2 inh 84.2 (no result: EBNA-1 inhibitor) | PAFAH2 confirm 78.3
